According to article PMC11062922 (Nature Chemical Biology, 2023):

How the values were obtained:
ADCK3 = test system: ADCK3; parameters: species or system human, MV4-11 + K-562 + COLO205 + SK-N-BE2 + OVCAR-8; conditions: read-out: apparent Kd; compound concentrations: 100 nM and 1000 nM (sheet 'Samples'), CATDS: 5.9783524932330002E-2; n = 1
ADRBK1 = test system: ADRBK1; parameters: species or system human, MV4-11 + K-562 + COLO205 + SK-N-BE2 + OVCAR-8; conditions: read-out: apparent Kd; compound concentrations: 100 nM and 1000 nM (sheet 'Samples'), CATDS: 4.7657416287883198E-2; n = 1
AKT1 = test system: AKT1; parameters: species or system human, MV4-11 + K-562 + COLO205 + SK-N-BE2 + OVCAR-8; conditions: read-out: apparent Kd; compound concentrations: 100 nM and 1000 nM (sheet 'Samples'), CATDS: 4.0938746042506198E-2; n = 1
CSNK1A1 = test system: CSNK1A1; parameters: species or system human, MV4-11 + K-562 + COLO205 + SK-N-BE2 + OVCAR-8; conditions: read-out: apparent Kd; compound concentrations: 100 nM and 1000 nM (sheet 'Samples'), CATDS: 4.27416149593133E-2; n = 1
DYRK1A = test system: DYRK1A; parameters: species or system human, MV4-11 + K-562 + COLO205 + SK-N-BE2 + OVCAR-8; conditions: read-out: apparent Kd; compound concentrations: 100 nM and 1000 nM (sheet 'Samples'), CATDS: 4.0227920038392803E-2; n = 1
ILK = test system: ILK; parameters: species or system human, MV4-11 + K-562 + COLO205 + SK-N-BE2 + OVCAR-8; conditions: read-out: apparent Kd; compound concentrations: 100 nM and 1000 nM (sheet 'Samples'), CATDS: 5.1421329598879802E-2; n = 1
MAP2K2 = test system: MAP2K2; parameters: species or system human, MV4-11 + K-562 + COLO205 + SK-N-BE2 + OVCAR-8; conditions: read-out: apparent Kd; compound concentrations: 100 nM and 1000 nM (sheet 'Samples'), CATDS: 0.12895351362438101; n = 1
MAP3K1 = test system: MAP3K1; parameters: species or system human, MV4-11 + K-562 + COLO205 + SK-N-BE2 + OVCAR-8; conditions: read-out: apparent Kd; compound concentrations: 100 nM and 1000 nM (sheet 'Samples'), CATDS: 4.18687434788882E-2; n = 1
MDN1 = test system: MDN1; parameters: species or system human, MV4-11 + K-562 + COLO205 + SK-N-BE2 + OVCAR-8; conditions: read-out: apparent Kd; compound concentrations: 100 nM and 1000 nM (sheet 'Samples'), CATDS: 4.35192896952597E-2; n = 1
NNT = test system: NNT; parameters: species or system human, MV4-11 + K-562 + COLO205 + SK-N-BE2 + OVCAR-8; conditions: read-out: apparent Kd; compound concentrations: 100 nM and 1000 nM (sheet 'Samples'), CATDS: 0.130086313463294; n = 1
NQO1 = test system: NQO1; parameters: species or system human, MV4-11 + K-562 + COLO205 + SK-N-BE2 + OVCAR-8; conditions: read-out: apparent Kd; compound concentrations: 100 nM and 1000 nM (sheet 'Samples'), CATDS: 0.14484490381839699; n = 1
PIK3C3 = test system: PIK3C3; parameters: species or system human, MV4-11 + K-562 + COLO205 + SK-N-BE2 + OVCAR-8; conditions: read-out: apparent Kd; compound concentrations: 100 nM and 1000 nM (sheet 'Samples'), CATDS: 4.45420285121335E-2; n = 1
PLK1 = test system: PLK1; parameters: species or system human, MV4-11 + K-562 + COLO205 + SK-N-BE2 + OVCAR-8; conditions: read-out: apparent Kd; compound concentrations: 100 nM and 1000 nM (sheet 'Samples'), CATDS: 0.280824965441342; n = 1
PSMC3 = test system: PSMC3; parameters: species or system human, MV4-11 + K-562 + COLO205 + SK-N-BE2 + OVCAR-8; conditions: read-out: apparent Kd; compound concentrations: 100 nM and 1000 nM (sheet 'Samples'), CATDS: 4.0647702260791799E-2; n = 1
RIOK2 = test system: RIOK2; parameters: species or system human, MV4-11 + K-562 + COLO205 + SK-N-BE2 + OVCAR-8; conditions: read-out: apparent Kd; compound concentrations: 100 nM and 1000 nM (sheet 'Samples'), CATDS: 4.4447834501145103E-2; n = 1
SMG1 = test system: SMG1; parameters: species or system human, MV4-11 + K-562 + COLO205 + SK-N-BE2 + OVCAR-8; conditions: read-out: apparent Kd; compound concentrations: 100 nM and 1000 nM (sheet 'Samples'), CATDS: 4.1869296169603699E-2; n = 1
STK10 = test system: STK10; parameters: species or system human, MV4-11 + K-562 + COLO205 + SK-N-BE2 + OVCAR-8; conditions: read-out: apparent Kd; compound concentrations: 100 nM and 1000 nM (sheet 'Samples'), CATDS: 4.6875467745806497E-2; n = 1
VDAC3 = test system: VDAC3; parameters: species or system human, MV4-11 + K-562 + COLO205 + SK-N-BE2 + OVCAR-8; conditions: read-out: apparent Kd; compound concentrations: 100 nM and 1000 nM (sheet 'Samples'), CATDS: 0.150958833754439; n = 1
ADCK1 = test system: ADCK1; parameters: species or system human, MV4-11 + K-562 + COLO205 + SK-N-BE2 + OVCAR-8; conditions: read-out: apparent Kd; compound concentrations: 100 nM and 1000 nM (sheet 'Samples'), CATDS: 0.14562784613858401; n = 1
LIMK1 = test system: LIMK1; parameters: species or system human, MV4-11 + K-562 + COLO205 + SK-N-BE2 + OVCAR-8; conditions: read-out: apparent Kd; compound concentrations: 100 nM and 1000 nM (sheet 'Samples'), CATDS: 0.152053831473141; n = 1
NEK1 = test system: NEK1; parameters: species or system human, MV4-11 + K-562 + COLO205 + SK-N-BE2 + OVCAR-8; conditions: read-out: apparent Kd; compound concentrations: 100 nM and 1000 nM (sheet 'Samples'), CATDS: 0.19071251042520401; n = 1
NEK3 = test system: NEK3; parameters: species or system human, MV4-11 + K-562 + COLO205 + SK-N-BE2 + OVCAR-8; conditions: read-out: apparent Kd; compound concentrations: 100 nM and 1000 nM (sheet 'Samples'), CATDS: 0.104444124059675; n = 1
PIK3CG = test system: PIK3CG; parameters: species or system human, MV4-11 + K-562 + COLO205 + SK-N-BE2 + OVCAR-8; conditions: read-out: apparent Kd; compound concentrations: 100 nM and 1000 nM (sheet 'Samples'), CATDS: 0.203728906999049; n = 1
Q6ZSR9 = Q6ZSR9 (human, UniProt Q6ZSR9); parameters: species or system MV4-11 + K-562 + COLO205 + SK-N-BE2 + OVCAR-8; conditions: read-out: apparent Kd; compound concentrations: 100 nM and 1000 nM (sheet 'Samples'), CATDS: 0.122629729389454; n = 1
ULK3 = test system: ULK3; parameters: species or system human, MV4-11 + K-562 + COLO205 + SK-N-BE2 + OVCAR-8; conditions: read-out: apparent Kd; compound concentrations: 100 nM and 1000 nM (sheet 'Samples'), CATDS: 0.13028538158994399; n = 1

Q6ZSR9, sequence (Q6ZSR9 whole entry, looked up): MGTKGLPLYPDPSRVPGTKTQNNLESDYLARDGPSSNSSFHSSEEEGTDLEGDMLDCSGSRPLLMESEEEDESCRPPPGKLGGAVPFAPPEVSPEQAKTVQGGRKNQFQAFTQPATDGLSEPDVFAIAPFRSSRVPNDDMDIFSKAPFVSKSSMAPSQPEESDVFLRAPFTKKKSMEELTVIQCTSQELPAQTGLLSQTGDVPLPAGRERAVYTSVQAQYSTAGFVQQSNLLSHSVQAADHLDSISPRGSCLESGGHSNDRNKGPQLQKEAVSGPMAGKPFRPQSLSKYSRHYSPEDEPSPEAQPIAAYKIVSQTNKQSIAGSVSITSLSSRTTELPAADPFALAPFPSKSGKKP

Question: For `C[C@@H](Oc1cc(-n2cnc3ccc(OC[C@@H](O)CO)cc32)sc1C(N)=O)c1ccccc1Cl` [GSK978744A], which potency estimated from few doses (ADCK3) is on record?
Answer: 691 nM

Question: And the potency estimated from few doses (ADRBK1)?
Answer: 1300 nM

Question: And the potency estimated from few doses (AKT1)?
Answer: 2160 nM

Question: What about the potency estimated from few doses (CSNK1A1) of the same compound?
Answer: 1860 nM

Question: What about the potency estimated from few doses (DYRK1A) of the same compound?
Answer: 2310 nM

Question: And the potency estimated from few doses (ILK)?
Answer: 1040 nM

Question: What about the potency estimated from few doses (MAP2K2) of the same compound?
Answer: 124 nM

Question: What about the potency estimated from few doses (MAP3K1) of the same compound?
Answer: 2000 nM

Question: And the potency estimated from few doses (MDN1)?
Answer: 1740 nM

Question: What about the potency estimated from few doses (NNT) of the same compound?
Answer: 122 nM

Question: And the potency estimated from few doses (NQO1)?
Answer: 99.8 nM

Question: And the potency estimated from few doses (PIK3C3)?
Answer: 1620 nM

Question: And the potency estimated from few doses (PLK1)?
Answer: 35.3 nM

Question: What about the potency estimated from few doses (PSMC3) of the same compound?
Answer: 2220 nM

Question: And the potency estimated from few doses (RIOK2)?
Answer: 1630 nM

Question: What about the potency estimated from few doses (SMG1) of the same compound?
Answer: 1990 nM

Question: What about the potency estimated from few doses (STK10) of the same compound?
Answer: 1370 nM

Question: What about the potency estimated from few doses (VDAC3) of the same compound?
Answer: 92.8 nM

Question: How did the potency estimated from few doses (ADCK1) turn out when `COc1cc(Nc2nccc(N3CCC(NS(=O)(=O)c4ccc(NC(C)=O)cc4)CC3)n2)cc(OC)c1OC` [GSK1379825A] was run?
Answer: 1000 nM

Question: And the potency estimated from few doses (LIMK1)?
Answer: 921 nM

Question: What about the potency estimated from few doses (NEK1) of the same compound?
Answer: 610 nM

Question: What about the potency estimated from few doses (NEK3) of the same compound?
Answer: 2360 nM

Question: What about the potency estimated from few doses (PIK3CG) of the same compound?
Answer: 547 nM

Question: What about the potency estimated from few doses (Q6ZSR9) of the same compound?
Answer: 1490 nM

Question: What about the potency estimated from few doses (ULK3) of the same compound?
Answer: 1280 nM
